Test systems include PLK2; PLK3; PLK4; PRKCD; PRKCE; PRKCH; PRKCI; PRKCQ; PRKD1; PRKD2; PRKD3; PRKG1; PRKG2; PRKX; PRP4; QSK; RAF1; RET.
What all share (conditions): concentration: 1 μM, replicates: in singlicate; n = 1
The subject of another assay is T1, PRKR.
T1 construct: gene EIF2AK2

The subject of the next assay is T2, PYK2.
T2 construct: gene PTK2B
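Further: KINOMEscan kinase panel screen.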

For `O=C(Nc1n[nH]c2nc(-c3ccccc3O)ccc12)C1CC1` [SB-711880], the “%Inh” value with PLK2 is 0%; with PLK3 it was 0%; with PLK4, 0%; in the assay with PRKCD it was 25%; with PRKCE, 0%; in the assay on PRKCH, 0%. Besides, the “%Inh” value is listed as 27% in the assay with PRKCI; 0% in the assay with PRKCQ; 0% with PRKD1; 5% in the assay with PRKD2; 0% with PRKD3; 0% with PRKG1. Further, the “%Inh” value came to 28% with PRKG2; 10% with PRKR; 1% in the assay with PRKX; 0% in the assay on PRP4; 4% in the assay with PYK2; 33% in the assay on QSK. Moreover, the “%Inh” value with RAF1 and with RET was 0% each time.

With `CS(=O)(=O)c1cccc(CNc2nc(Nc3ccc4c(c3)CCC(=O)N4)ncc2C(F)(F)F)c1`, the “%Inh” value amounted to 29% in the assay on PLK2; 31% with PLK3; 51% with PLK4; 4% in the assay on PRKCD; 0% with PRKCE; 0% in the assay on PRKCH. In addition, the “%Inh” value in the assay with PRKCI was 13%; in the assay on PRKCQ, 0%; in the assay on PRKD1 it was 0%; with PRKD2, 0%; in the assay on PRKD3, 4%; in the assay on PRKG1 it was 0%. Also, the “%Inh” value in the assay on PRKG2 was determined as 0%; with PRKR, 0%; in the assay on PRKX, 0%; with PRP4, 30%; in the assay on PYK2 it was 26%; in the assay with QSK, 0%. Further, the “%Inh” value came out at 0% with RAF1 and 90.1% with RET.

In the case of `CCNc1nccc(-c2c(-c3ccc(F)cc3)ncn2C2CCN(C)CC2)n1`, the “%Inh” value with PLK2 turned out to be 0%; in the assay on PLK3, 0%; in the assay on PLK4, 0%; in the assay with PRKCD it was 6%; in the assay with PRKCE, 31%; with PRKCH, 0%. Besides, the “%Inh” value in the assay on PRKCI was determined as 0%; in the assay with PRKCQ, 0%; in the assay with PRKD1 it was 40%; in the assay with PRKD2, 0%; with PRKD3, 36%; with PRKG1 it was 0%. In addition, the “%Inh” value in the assay with PRKG2, in the assay with PRKR, in the assay with PRKX, in the assay with PRP4, in the assay with PYK2 and with QSK was 0% in each case. Further, the “%Inh” value in the assay on RAF1 and in the assay on RET was 0% each time.

Regarding `c1ccc(Oc2ccc(Nc3ccnc4cc(-c5ccc(CN6CCCCC6)o5)ccc34)cc2)nc1` [GW567143], the “%Inh” value with PLK2 is 0%; in the assay with PLK3, 0%; with PLK4, 44%; with PRKCD it was 7%; in the assay with PRKCE, 0%; with PRKCH it was 5%. The “%Inh” value with PRKCI is reported as 0%; in the assay on PRKCQ, 10%; with PRKD1, 0%; with PRKD2 it was 12%; with PRKD3, 0%; with PRKG1, 6%. Besides, the “%Inh” value turned out to be 0% in the assay with PRKG2; 0% in the assay with PRKR; 7% with PRKX; 2% in the assay on PRP4; 0% in the assay on PYK2; 27% in the assay on QSK. Further, the “%Inh” value amounted to 0% in the assay with RAF1 and 11% with RET.

Turning to `O=C(Nc1n[nH]c2cc(-c3cccs3)ccc12)C1CC1` [SB-731284], the “%Inh” value with PLK2 came out at 9%; with PLK3 it was 28%; in the assay with PLK4 it was 29%; in the assay on PRKCD it was 17%; with PRKCE, 11%; with PRKCH it was 0%. The “%Inh” value with PRKCI is recorded as 0%; with PRKCQ, 0%; in the assay with PRKD1, 0%; with PRKD2, 0%; in the assay with PRKD3, 7%; in the assay on PRKG1, 8%. The “%Inh” value in the assay on PRKG2 is listed as 22%; in the assay on PRKR, 0%; in the assay on PRKX, 0%; in the assay with PRP4, 7%; in the assay with PYK2 it was 0%; in the assay on QSK it was 44%. The “%Inh” value in the assay with RAF1 was 9%; in the assay on RET it was 0%.

Take `O=C(Nc1n[nH]c2nc(-c3cccc(O)c3)ccc12)C1CC1` [SB-711805]: the “%Inh” value in the assay with PLK2 is on record as 11%; in the assay on PLK3 it was 14%; in the assay with PLK4 it was 31%; with PRKCD, 1%; with PRKCE, 83%; in the assay on PRKCH, 0%. Also, the “%Inh” value was determined as 13% with PRKCI; 0% in the assay on PRKCQ; 0% with PRKD1; 20% with PRKD2; 0% in the assay with PRKD3; 21% in the assay with PRKG1. Besides, the “%Inh” value in the assay with PRKG2 is on record as 35%; in the assay on PRKR it was 100%; in the assay on PRKX, 0%; in the assay on PRP4, 0%; with PYK2, 11%; in the assay on QSK it was 18%. Moreover, the “%Inh” value in the assay on RAF1 was 6%; in the assay on RET, 0%.

As for `Cl.Cl.NCC(NC(=O)c1cc(-c2cccnc2)c(-c2ccnc3[nH]ccc23)s1)c1ccccc1` (centres unmarked) [GSK1323434], the “%Inh” value with PLK2 is 35%; with PLK3, 0%; in the assay on PLK4 it was 0%; in the assay on PRKCD, 95.4%; with PRKCE, 82%; with PRKCH, 88%. Moreover, the “%Inh” value amounted to 47% in the assay on PRKCI; 75% in the assay on PRKCQ; 1% in the assay on PRKD1; 12% in the assay on PRKD2; 34% in the assay on PRKD3; 45% with PRKG1. The “%Inh” value was determined as 68% in the assay on PRKG2; 0% in the assay with PRKR; 56% in the assay on PRKX; 29% in the assay with PRP4; 10% in the assay with PYK2; 13% in the assay on QSK. Moreover, the figures for the “%Inh” value with RAF1 and in the assay on RET were 12% and 28%, respectively.

`CC(C)(C)c1ccc(C(=O)Nc2cn3cc(-n4ccnc4)ccc3n2)cc1`: the “%Inh” value was found to be 24% in the assay with PLK2; 10% in the assay with PLK3; 0% in the assay on PLK4; 7% with PRKCD; 15% with PRKCE; 0% with PRKCH. Further, the “%Inh” value in the assay on PRKCI is recorded as 10%; in the assay on PRKCQ, 23%; with PRKD1 it was 0%; in the assay on PRKD2, 12%; in the assay on PRKD3, 0%; in the assay on PRKG1, 0%. The “%Inh” value with PRKG2 is 7%; with PRKR, 0%; in the assay on PRKX, 41%; in the assay on PRP4, 22%; in the assay with PYK2, 8%; in the assay with QSK, 0%. Moreover, the entries for the “%Inh” value with RAF1 and in the assay with RET were 10% and 0%, respectively.

For `Fc1cc(Cl)ccc1Nc1ccnc2cc(-c3ccc(CN4CCSCC4)o3)ccc12` [GW560106], the “%Inh” value was 0% in the assay on PLK2; 0% in the assay on PLK3; 97.6% with PLK4; 14% with PRKCD; 13% in the assay on PRKCE; 21% in the assay with PRKCH. In addition, the “%Inh” value in the assay with PRKCI was 23%; with PRKCQ, 0%; in the assay with PRKD1 it was 24%; in the assay on PRKD2, 19%; with PRKD3, 0%; in the assay with PRKG1, 27%. In addition, the “%Inh” value with PRKG2 was determined as 66%; in the assay with PRKR, 3%; with PRKX, 1%; in the assay on PRP4 it was 29%; with PYK2, 0%; in the assay with QSK it was 63%. The “%Inh” value stood at 12% in the assay with RAF1 and 98.3% in the assay on RET.

With `Cc1cc(-c2c(-c3ccc(F)cc3)ncn2CCCN2CCOCC2)nc(N)n1` [SB-222517], the “%Inh” value turned out to be 11% in the assay on PLK2; 25% with PLK3; 15% in the assay with PLK4; 28% in the assay with PRKCD; 0% with PRKCE; 0% with PRKCH. Moreover, the “%Inh” value is 27% in the assay with PRKCI; 0% in the assay on PRKCQ; 0% with PRKD1; 0% in the assay with PRKD2; 0% with PRKD3; 0% in the assay with PRKG1. Further, the “%Inh” value was found to be 0% in the assay with PRKG2; 16% in the assay on PRKR; 0% with PRKX; 0% in the assay on PRP4; 10% in the assay with PYK2; 23% with QSK. For the same molecule, the “%Inh” value in the assay with RAF1 is 0%; with RET, 13%.
